Screening data as filed in PubChem.
Shown are actives, neighbours in structure and some others; about 1.7% of the full set was active somewhere.
eIF4E 4G PPI = inhibitors of eIF4E and eIF4G interaction in translation initiation | AID 782 | TR-FRET eIF4E-eIF4GI(517-606) binding, 2 h | inhibition, % at 21.7 µM | 220,000 tested, 0.37% active | P63073+Q04637;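 active = inhibition above about 30%, limit read from the data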
eIF4H inh = inhibitors of RNA binding by human eIF4H; eIF4H fluorescence polarization binding assay; inhibition, % at 35 µM; AID 2012; 290,000 tested, 0.94% active; Q15056;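 note: calls also rest on retests at 20 µM and on dose response follow-up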
PABP1 MLLE inh = inhibitors of microRNA-mediated deadenylation, human PABP1 MLLE binding. P11940. GST-MLLE / FITC-PAM2 fluorescence polarization. inhibition, % at 20 µM. 360,000 tested, 0.36% active. AID 588489; in the data active = inhibition above about 35%, passing the limit was not always enough
EBV gp42 inh = inhibitors of Epstein-Barr virus glycoprotein 42 | Fluorescence polarization binding assay, mP read-out | inhibition, % (tested at 21.74 µM) | 220,000 tested, 0.42% active | AID 1085; in the data active = inhibition above about 50%
Target sequence (Q1HVG2 whole entry, looked up): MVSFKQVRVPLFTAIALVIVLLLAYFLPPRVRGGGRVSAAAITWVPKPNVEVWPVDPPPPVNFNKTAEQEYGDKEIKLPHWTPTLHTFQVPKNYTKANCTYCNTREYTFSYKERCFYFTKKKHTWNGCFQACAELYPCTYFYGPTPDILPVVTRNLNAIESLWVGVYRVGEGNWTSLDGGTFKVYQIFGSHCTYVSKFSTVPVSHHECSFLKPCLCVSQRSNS
PABP polyA inh = PABP-poly(A) binding inhibition | 290,000 tested, 1% active | PABP-poly(A) RNA binding, fluorescence polarization | AID 2014 | calls only at 35 µM | P11940;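 note: calls also rest on retests at 20 µM and on dose response follow-up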
Of the large screens only hits and unclear results are named; the others gave an inactive call. Unless noted, the rule behind the calls is not given here.

CCCCn1c(O)c(/C=C/C=C/C=Nc2ccccc2)sc1=S	eIF4H inh 54
Cc1ccc(F)c(S(=O)(=O)NC(=O)C2(C)CCN2C(=O)Cc2cccc3ccccc23)c1 (configuration not stated)	none (no result: eIF4E 4G PPI, eIF4H inh, EBV gp42 inh, PABP polyA inh)
O=C1NCCN(Cc2ccc(Cl)c(F)c2)C1CC(=O)N1CCc2ccccc2C1 (configuration not stated)	eIF4H inh 54
Cc1ccccc1CN1C[C@@H]2C[C@@H](c3cnc(N4CCOCC4)s3)N3CCC[C@@]23C1=O	eIF4H inh inconclusive, PABP polyA inh inconclusive
CCOC(=O)CNC(c1ccccc1)c1cc(Br)ccc1NC(=O)CCN1CCOCC1 (configuration not stated)	none
Cn1nnc(NC(=S)NC(=O)/C=C/c2ccco2)n1	eIF4H inh 88, PABP polyA inh active
CCCCN1C(=O)C(O)=C(C(C)=O)C1c1ccccc1[N+](=O)[O-] (configuration not stated)	none
O=C(COC(=O)c1ccc(F)c(S(=O)(=O)N2CCOCC2)c1)NCCc1ccc(F)cc1	none (no result: eIF4E 4G PPI, eIF4H inh, EBV gp42 inh, PABP polyA inh)
NC(=O)CN(c1ccccc1)C1SC(=O)N(Cc2ccccc2)C1=O (configuration not stated)	PABP1 MLLE inh 45.2
Fc1ccc(-c2nc3c(Cl)cc(C(F)(F)F)cn3c2Cl)cc1	eIF4H inh inconclusive, PABP1 MLLE inh 43
COC(=O)C1=NN(c2ccc(C)cc2)C2C(=O)N(c3ccccc3OC)C(=O)C12 (configuration not stated)	none
CCOC(=O)c1cccc(-n2cccc2/C=C2\NC(=O)N(CC(=O)O)C2=O)c1	none (no result: eIF4E 4G PPI, eIF4H inh, EBV gp42 inh, PABP polyA inh)
CC1(C)CC(=O)C/C(=N\NC(=O)Cc2ccccc2)C1	eIF4H inh active, PABP polyA inh active
O=C(CBr)N1CCc2ccccc2C(c2ccccc2)C1 (configuration not stated)	eIF4H inh 84.0
Oc1c(C=NCc2ccccc2)sc2ccccc12	PABP1 MLLE inh 42
CCC(=O)N1CCC(C)(C(=O)NCc2cccc(OC)c2)C1 (configuration not stated)	none (no result: eIF4E 4G PPI, eIF4H inh, EBV gp42 inh, PABP polyA inh)
O=C(O)[C@H](Cc1ccccc1)NC(=O)N1CCN(c2ccccc2)CC1	none
Cc1ccc(C23CC4CC(CC(CN)(C4)C2)C3)cc1	eIF4E 4G PPI 86.2
O=c1ccsn1Cc1ccccc1	none
Oc1cccc(C=Nc2cccc3ccccc23)c1O	eIF4H inh 65, PABP polyA inh active (no result: eIF4E 4G PPI, EBV gp42 inh)
O=C(COc1ccc(Br)cc1)NCCNC(=O)c1ccncc1	none (no result: eIF4E 4G PPI, EBV gp42 inh)
COc1cc(/C=C2\CCc3c2nc2ccccc2c3C(=O)O)cc(OC)c1OC	eIF4H inh 87, PABP polyA inh active
O=C1N=c2ccccc2=C1c1sc(NS(=O)(=O)c2ccccc2)nc1O	none
CC(C)(C)C(=O)COC(=O)C1=NN(c2ccccc2)C(=O)CC1	none (no result: eIF4E 4G PPI, EBV gp42 inh)
COC(=O)C1=C(C)N(c2ccc(OC)cc2)C(=O)/C1=C\c1cccs1	eIF4H inh active, PABP polyA inh active
Cc1ccc(CSC2=NCCN2S(=O)(=O)c2ccc(F)cc2)cc1	none (no result: eIF4E 4G PPI, EBV gp42 inh)
CCN(CC)c1ccc(/C=c2/sc3nnc(-c4ccccc4C)n3c2=O)cc1	eIF4H inh inconclusive, EBV gp42 inh 171.6
CC(C)Oc1ccc(C2C(C#N)=C(N)Oc3c2oc(CO)cc3=O)cc1 (configuration not stated)	none
Cc1c(N=C2N=C(NC(=O)c3cccs3)c3ccccc32)c(=O)n(-c2ccccc2)n1C	eIF4H inh inconclusive, EBV gp42 inh 124.5
COc1cccc(/C=C/C(=O)c2ccc(NC3=NCCCS3)cc2)c1	eIF4H inh active, PABP polyA inh active
CCCCN(C(C)=O)c1c(CC)nc2ccc(C(=O)NCc3cccs3)cn12	none (no result: eIF4E 4G PPI, eIF4H inh, EBV gp42 inh, PABP polyA inh)
O=C1CCNc2c(Cl)cc(Cl)cc21	eIF4H inh 51, EBV gp42 inh 71
O=C(CN1CCN(Cc2ccccc2)CC1)N/N=C\C=C/c1ccco1	eIF4H inh inconclusive, PABP polyA inh active
Cn1cccc1-c1cc(C(=O)N2CCc3c([nH]c4ccccc34)C2c2ccccn2)[nH]n1 (configuration not stated)	eIF4E 4G PPI 73
N#CC1=C(N)Oc2ccc3ccc(O)cc3c2C1c1ccsc1 (configuration not stated)	eIF4H inh inconclusive, EBV gp42 inh 161
CN(C(=O)c1cccc(NC(=O)Cc2ccc(NC(=O)C3CCCN(C(=O)C4CCC4)C3)cc2)c1)C1CCC1 (configuration not stated)	none (no result: eIF4E 4G PPI, eIF4H inh, EBV gp42 inh, PABP polyA inh)
COCC1CCN(Cc2c(C(=O)N3CCN(C4CCCCC4)CC3)nc3ccccn23)C1 (configuration not stated)	none (no result: eIF4E 4G PPI, EBV gp42 inh)
CC1=C(C(=O)N2CCOCC2)CC(CC(=O)NCC2CCCCC2)C(=O)N1CCC1=CCCCC1 (configuration not stated)	none (no result: eIF4E 4G PPI, eIF4H inh, EBV gp42 inh, PABP polyA inh)
COc1ccc(/C=C2\SC(=O)N(CC(=O)NNC(=O)c3ccccc3O)C2=O)cc1	EBV gp42 inh 58
Cc1nn(-c2ccccc2)c(N2CCCC2)c1/C=N/NC(=S)Nc1ccc(F)cc1	none (no result: eIF4E 4G PPI, eIF4H inh, EBV gp42 inh, PABP polyA inh)
Cc1cc(C)c2c(N)c(C(=O)c3cccc(Cl)c3)sc2n1	none
Oc1c(Cl)cc(Cl)cc1C=Nc1ccc2c(c1)OCCO2	eIF4H inh 16, PABP polyA inh active
COc1cccc(NC(=O)COC(=O)c2ccc(S(=O)(=O)NCc3ccco3)cc2)c1	none
Cc1cc2c(N)cccc2nn1	eIF4H inh 96, PABP polyA inh active
CCOC(=O)c1cc(-c2ccc(N3CCOCC3)cc2)nn1-c1ccccc1C(=O)O	eIF4E 4G PPI 38
Cc1ccc(C(=O)NC(=S)NNC(=O)c2ccc([N+](=O)[O-])cc2)cc1	none (no result: eIF4E 4G PPI, EBV gp42 inh)
C(=N\N1CCN(C2c3ccccc3-c3ccccc32)CC1)/c1ccncc1	none
Cc1ccc(-n2c(C(C)n3nc(C)c([N+](=O)[O-])c3C)n[nH]c2=S)cc1 (configuration not stated)	eIF4H inh active
COCCNC(=O)COc1ccc(C)cc1C(=O)c1cc(C#N)c(=O)n(C2CC2)c1	eIF4H inh active, PABP polyA inh active
Cn1cccc1/C=C1\CCC/C(=C\c2cccn2C)C1=O	eIF4H inh 52, PABP polyA inh active
NC(=O)CC(NC(=O)c1ccc(Br)cc1)c1ccc(NCCc2ccc(F)cc2)c([N+](=O)[O-])c1 (configuration not stated)	none
CC(=O)c1c(N2CCCC2)nc(=S)n(-c2ccccc2)c1C	none
O=C(Nc1cccc(S(=O)(=O)NC2=NCCCCC2)c1)c1cc(-c2ccco2)nc2ccccc12	eIF4E 4G PPI 35.3
CN(Cc1ccccc1F)C(=O)c1sccc1-c1ccccc1	none (no result: eIF4E 4G PPI, EBV gp42 inh)
COc1ccc(NC2=NCC(=O)N2Cc2cccs2)cc1	eIF4E 4G PPI 43
O=C(COC(=O)c1ccc(O)cc1)Nc1ccc2c(c1)OCO2	none (no result: eIF4E 4G PPI, eIF4H inh, EBV gp42 inh, PABP polyA inh)
CCN(CC)CCn1c(SCC(=O)NCc2ccccc2)nc2c(sc3ccccc32)c1=O	eIF4H inh 4.5, PABP polyA inh active
COC(=O)c1sc(C(=O)OC)c(C(=O)OC)c1C(=O)OC	none
CCN(CC)c1ccc(/C=c2\sc3nnc(-c4ccccc4Cl)n3c2=O)cc1	EBV gp42 inh 193.3
O=C(CSc1nnc2c3ccccc3c3ccccc3c2n1)Nc1ccccc1F	eIF4H inh 85.3
O=c1c(-c2c(O)cc(O)c3c(=O)cc(-c4ccc(O)cc4)oc23)c(-c2ccc(O)cc2)oc2cc(O)cc(O)c12	eIF4H inh 95, PABP polyA inh active
O=C(Nc1ccc2c(c1)CCC2)c1ncoc1-c1ccccc1F	none (no result: eIF4E 4G PPI, EBV gp42 inh)
O=C(OCc1nc2ccccc2s1)c1ccc(Br)o1	eIF4H inh 7.1, PABP polyA inh active
CCOC(=O)CSc1nc(=O)n2cccc(C)c2n1	none
CNc1ccc(Br)cc(C(=O)/C=C/c2ccc3c(c2)OCO3)c1=O	eIF4H inh 92, PABP polyA inh active
CC(C)Cc1nc(SCC(=O)N2CCCCC2)c2c(=O)n(C)c(=O)n(C)c2n1	none (no result: eIF4E 4G PPI, EBV gp42 inh)
